# Laboratory results as given in the supplement of paper PMC6555819.
# Experiments:
# Assay in all cases: PBM binding z-score (relative to random genomic background probes); higher = stronger binding; sequences stand for … in GC…GCGATTGACAGCGTAGAATGAAGG
# [1] = tested on: FXR:RXRa (NR concentration 270 nM, RXRa partner concentration 90 nM)
# How it was run: (§1)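 Custom Agilent 4×180K protein-binding microarrays carried double-stranded probes. Their 34-nt variable regions held direct-repeat seeds, single-nucleotide variants, half-site ablations and random human genomic background sequences. Arrays were incubated 1 h with ligand-free nuclear receptor dimers in PBS pH 7.4, 2% milk, 0.02% Triton X-100, 1 mM DTT, 0.2 mg/mL BSA and 0.4 mg/ml salmon testes DNA. Antibodies against each partner (one per run) detected binding, and scanned fluorescence was regression-normalized. Binding z-scores use random background probes as reference.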
# [2] = tested on: LXRa:RXRa (NR concentration 270 nM, RXRa partner concentration 90 nM)
# How it was run: as §1
# [3] = tested on: LXRa homodimer (NR concentration 270 nM)
# How it was run: as §1
# [4] = tested on: LXRb:RXRa (NR concentration 270 nM, RXRa partner concentration 90 nM)
# How it was run: as §1
# [5] = tested on: LXRb homodimer (NR concentration 270 nM)
# How it was run: as §1
# [6] = tested on: PPARa:RXRa (NR concentration 270 nM, RXRa partner concentration 90 nM)
# How it was run: as §1
# [7] = tested on: PPARg:RXRa (NR concentration 180 nM, RXRa partner concentration 90 nM)
# How it was run: as §1
# [8] = tested on: PPARg:RXRa 270nM:90nM, anti-RXR (NR concentration 270 nM, RXRa partner concentration 90 nM)
# How it was run: as §1
# [9] = tested on: PPARg:RXRa 30nM:10nM, anti-RXR (NR concentration 30 nM, RXRa partner concentration 10 nM)
# How it was run: as §1
# [10] = tested on: PPARg:RXRa 90nM:30nM, anti-RXR (NR concentration 90 nM, RXRa partner concentration 30 nM)
# How it was run: as §1
Sequence,PBM binding z-score [1],PBM binding z-score [2],PBM binding z-score [3],PBM binding z-score [4],PBM binding z-score [5],PBM binding z-score [6],PBM binding z-score [7],PBM binding z-score [8],PBM binding z-score [9],PBM binding z-score [10]
CAAACTAGGTCAAGAGATCAAAGTCCGCTTCCCG,3.4,2.88,0.62,1.95,0.064,5.17,8.04,6.89,4.87,6.68
TCATATAGGTAAAGGTGAACGTCGAACGATATGA,1.01,1.27,-0.125,1.25,-0.0636,3.18,4.94,4.76,4.7,5.08
AGAACGAGGGCACGCTGAGTTGCTAGCAGAGTAG,0.473,0.348,-0.756,-0.279,-1.02,2.05,1.85,1.6,0.179,0.707
GGAACGAGGGCAAGTGGATAGCAGAGTTTGATGG,0.68,0.618,-0.0905,0.0624,-0.475,1.36,1.21,1.21,-0.127,0.598
AATACAGGGTCACTAGGCCAGATTAGGTACGAAT,6.03,5.16,1.09,4.11,1.11,5.92,7.81,6.39,3.62,5.04
GCTAGTTGGTCAGTTAAAGGTCACACACCGGTCG,3.58,4.58,5.75,3.98,0.905,4.23,3.18,5.17,3.67,4.95
ACAGACAAGTGAGTGAAGGTAACTCAGCTGGACG,-0.054,-0.258,-0.475,-0.57,-0.342,-0.314,0.674,-0.0179,-0.202,-0.0069
GCAGACAGATGAAACGCAGGTAACTCAGGGTGGC,-0.734,-0.704,-0.594,-0.986,-1.14,-0.624,0.616,-0.641,-0.438,-0.564
ATCTCTAGGTAAAAGTTCAGTGAATCCCGAGGAT,0.943,1.4,1.16,1.12,0.841,4.11,8.09,7.52,8.83,8.39
GCGACTGGGGCATCTGCAGGTTACCATAACTTAA,-0.256,0.365,-0.281,1.41,-0.198,1.53,0.863,1.01,-0.39,0.715
TCTCGAAGGACACGAAAGGTCAGAGCTCGACATC,2.94,3.47,2.63,3.26,0.0129,3.58,1.59,3.13,3.42,3.16
TCATATAGGTAAAGGTGAAAGTCGAACGATATGA,0.768,1.27,-0.00869,1.05,-0.112,3.41,4.01,4.55,4.42,4.75
GCTATTAGTTGAAAGGGCAACCAAATGATTCTCG,0.334,0.735,0.214,0.946,-0.0517,2.45,2.73,4.6,2.34,4.39
CAGACTGGGGCATAAGGTTACCATAAGCCAGCCC,0.722,2.35,-0.275,1.27,-0.727,2.55,3.37,3.96,2.09,3.72
CTTGAAAGGTCGTGCTCAGGTGAGTATACCAAAC,5.86,4.22,0.0529,4.1,0.221,5.03,2.74,3.62,0.962,2.69
TCTTGTAGAGCAAAGGTTAAGAAAGCCGAAGCCT,0.884,1.23,-0.186,1.4,-0.852,4.91,8.91,8.58,8.43,8.68
GGAACGAGGGCAAAGTAGATAGCATCTGTCGACG,0.832,0.557,-0.498,0.289,-0.467,1.98,2.48,2.96,0.802,2.23
ATACCAAGGTGATCGTGAGGTCGTTAATACTAAC,1.59,1.12,0.651,1.37,-0.102,1.55,0.445,0.146,-0.147,0.0284
CCTTACGGGACAAGGTTATAGCACGGGTGGTACG,0.441,0.693,-0.25,0.134,-0.233,1.02,1.08,0.756,0.00492,0.323
AGAATGAAGTTACCAAAGATCAGGGAAACGCTTG,-0.327,0.631,-0.337,-0.292,-0.771,-0.153,0.523,0.0888,0.0872,0.08
CGTCAAAATTCAACTAAGGTAACGTAAAGCACGC,0.963,0.314,0.303,0.543,0.0502,0.568,0.569,0.127,-0.0256,0.246
AGTCTAAGTTCAGGACGAGGTAACGTAAAGCACG,1.61,1.56,0.288,0.821,-0.194,1.82,0.831,0.749,0.345,0.385
GGAAAGAGGGCAAGTTGATAGCAGAGTTTGATGG,1.6,1.58,0.345,1.25,0.718,2.15,1.14,1.59,0.606,1.04
CGAACGATGGCATGAGTTGATAGCAAATGCCGAT,-0.377,-0.686,-0.408,-0.556,-0.839,-0.496,0.77,0.203,0.0969,-0.044
